Screens: PubChem BioAssay, several laboratories
ROCK2 blocker – inhibitors of human ROCK2 kinase, primary screen, biochemical, high-throughput, luminescence; Rho-associated protein kinase 2 (Homo sapiens), O75116; purified ROCK2, Kinase-Glo ATP depletion luminescence; inhibition, % at 6 µM; 0.35% of 60,000 active;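 active means inhibition above the screen-wide mean inhibition plus 3 SD, cut at about 18% in these data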
PKA kinase inh – inhibitors of human PKA kinase activity, primary screen, biochemical, ATP-depletion luminescence, Kemptide substrate | cAMP-dependent protein kinase catalytic subunit alpha (Homo sapiens), P17612 | PKA Kemptide phosphorylation, Kinase-Glo ATP luminescence | inhibition, % at 6 µM | 0.1% of 65,000 active;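 active means inhibition above the screen-wide mean inhibition plus 3 SD, cut at about 21% in these data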
DAT uptake mod – changed hDAT dopamine uptake under cocaine IC80, either direction, primary screen, cocaine antagonist project, cell-based, LLC-PK1 hDAT, [14C]-dopamine uptake, MLSMR | Sodium-dependent dopamine transporter (Homo sapiens), Q01959 | LLC-PK1 hDAT cells, [14C]-dopamine uptake with cocaine IC80; actives deviate in either direction | B-score at 10 µM | 1.3% of 110,000 active | AID 449768, 2010;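 active means Z score or B-score, a plate-position-corrected score, falls beyond the plate's 99.7% confidence bounds, in either direction; inactive means both scores lie inside the 99.7% bounds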
Target sequence (Q01959 whole entry, looked up): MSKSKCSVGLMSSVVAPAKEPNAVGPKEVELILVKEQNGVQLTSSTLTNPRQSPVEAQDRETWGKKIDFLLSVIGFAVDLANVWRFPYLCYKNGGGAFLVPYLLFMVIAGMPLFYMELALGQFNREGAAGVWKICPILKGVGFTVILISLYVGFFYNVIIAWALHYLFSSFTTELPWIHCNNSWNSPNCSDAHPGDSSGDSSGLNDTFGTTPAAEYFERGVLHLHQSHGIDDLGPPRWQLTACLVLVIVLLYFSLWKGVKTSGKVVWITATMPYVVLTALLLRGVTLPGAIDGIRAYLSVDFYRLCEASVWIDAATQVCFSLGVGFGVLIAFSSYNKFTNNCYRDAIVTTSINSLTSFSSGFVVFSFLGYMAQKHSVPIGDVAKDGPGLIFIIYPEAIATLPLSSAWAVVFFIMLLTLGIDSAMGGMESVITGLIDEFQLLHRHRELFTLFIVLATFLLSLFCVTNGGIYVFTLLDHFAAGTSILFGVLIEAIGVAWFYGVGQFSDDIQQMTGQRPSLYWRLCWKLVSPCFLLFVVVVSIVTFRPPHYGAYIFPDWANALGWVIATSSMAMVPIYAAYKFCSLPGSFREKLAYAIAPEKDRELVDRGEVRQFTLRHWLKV
JNK3 inh – JNK3 kinase activity inhibitors, primary screen, biochemical, human, purified enzyme; Mitogen-activated protein kinase 10 (Homo sapiens), P53779; HTS; inhibition, % at 8 µM; 0.61% of 60,000 active; in the data active means inhibition above about 17%
D1 allo mod – D1 CRE-luciferase signal change, two-sided – cell-based, HEK293 D1, dopamine EC30, D1 allosteric modulator project, primary screen. D(1A) dopamine receptor (Homo sapiens), P21728. dopamine EC30 potentiation; actives deviate in either direction. 5.9% of 58,000 active. B-score at 10 µM. AID 641, 2007;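 active means luminescence count or its row- and column-corrected plate score outside the 99.7% band of the plate's sample wells, on either side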
Numbers stand for hits; – = inactive; · = no result given. This excerpt belongs to a sample that is enriched for hits.

SMILES	ROCK2 blocker	PKA kinase inh	DAT uptake mod	JNK3 inh	D1 allo mod
O=C1c2ccccc2-c2onc3ccc(NCc4ccco4)c1c23	–	–	–	32.9	–
CCCc1nc(SCC(N)=O)[nH]c(=O)c1CC	·	–	–	·	-2.8
CCOC(=O)c1ccc(NC(=O)C2CCN(S(=O)(=O)CC)CC2)cc1	–	–	-7.3	–	–
CCN1CCN(c2ccc(NC(=O)CCc3c(C)nc4c(-c5ccccc5)c(C)nn4c3C)cc2)CC1	·	·	2.5	·	·
Cc1oc(-c2ccc(Cl)cc2)nc1CN1CCC(C(=O)N2CCN(Cc3ccccc3)CC2)CC1	–	–	·	–	–
COC(=O)c1ccc(-n2nnnc2SCC(=O)Nc2cc(OC)ccc2OC)cc1	–	–	–	–	–
Cc1ccc2nc(Cc3ccc(N)cc3)oc2c1	–	–	–	20.5	–
COc1ccc2c(c1)c(C(O)CN1CCC3(CC1)OCCO3)c(C)n2C (configuration not stated)	–	–	–	–	–
Cc1ccc(N(Cc2cc(=O)[nH]c3ccccc23)C(=O)c2ccco2)cc1	–	–	–	–	–
Cc1nnc2c3ccccc3c(-c3cccc4ccccc34)nn12	·	·	–	·	·
COc1ccc(-n2nnc3c(SCC(=O)N4CCN(c5ccccc5)CC4)ncnc32)cc1	–	–	·	–	–
CCCC(c1nnnn1C1CCCC1)N1CCN(c2ccccc2F)CC1 (configuration not stated)	–	–	–	–	–
CCOC(=O)C1CCN(CCC(=O)Nc2ccccc2Cl)CC1	·	·	–	·	·
COc1cccc(-n2ccnc2SCC(=O)Nc2cc(OC)ccc2OC)c1	–	–	1.5	–	–
CCOC(=O)Cc1[nH]nc2c1C(c1ccoc1)C(C#N)=C(N)O2 (configuration not stated)	–	–	–	–	–
CN1C(=S)SC(/[N+]([O-])=C\c2ccco2)C1(C)C (configuration not stated)	–	–	–	–	-5.78
NC(=O)C1(NC(=O)[C@@H]2CC3(CC(c4cccc(NC(=O)[C@@H]5CCC(=O)N5)c4)=NO3)CN2C(=O)c2cnccn2)CC1 (some centres not stated)	·	·	–	·	·
Clc1ncnc2scc(-c3ccccc3)c12	·	·	–	·	·
Cc1c(C(=O)NC2CCCc3ccccc32)oc2ccc(S(=O)(=O)N3CCCC3)cc12 (configuration not stated)	·	·	–	·	·
COC(=O)Nc1nc2ccc(C(=O)c3ccccc3)cc2[nH]1	–	–	·	21	–
CCN1CCN(c2nc(-c3cccnc3)nc3ccccc23)CC1	–	–	–	–	-4.34
COc1ccc(OC)c(NC(=O)CSc2nnnn2-c2ccc3c(c2)OCO3)c1	–	–	-3.5	–	–
C/C(Cn1nc([N+](=O)[O-])cc1C)=N\NC(=O)c1cccc(Br)c1	·	·	–	·	·
CC1CC(C)CN(CCCNC(=O)c2csc3c2CCCC3)C1 (configuration not stated)	·	·	–	·	·
CCCc1nnc(NC(=O)c2c(O)c3cccc4c3n(c2=O)CCC4)s1	–	–	–	–	–
SMILES	ROCK2 blocker	PKA kinase inh	DAT uptake mod	JNK3 inh	D1 allo mod
N#Cc1c(N)nc2c(c1-c1ccncc1)CCCCC2	–	–	–	–	–
COc1ccc(-c2csc(N3C(=N)SCC3=O)n2)cc1	·	·	1.9	·	·
COc1ccc(-c2nc(S(=O)(=O)c3ccc(C)cc3)c(N3CCCC3)o2)cc1	–	–	–	–	–
Cc1ccc(Nc2nc(Oc3ccc(OCc4ccccc4)nn3)nc(N3CCOCC3)n2)cc1	–	–	–	–	–
c1ccc(Nc2ccccc2Nc2ccccn2)nc1	–	–	–	43	–
COc1ccc(CCNc2oc(-c3ccccc3OC)nc2C#N)cc1OC	–	–	4.55	–	–
CN1C(=O)Cc2cc(S(=O)(=O)N3CCOCC3)ccc21	–	–	-8.7	–	–
Cc1oc2cc(OCC(=O)O)ccc2c(=O)c1Oc1ccccc1	·	–	–	·	–
C=CCn1c(=O)c2ccccc2n2c(SCC(=O)c3ccccc3)nnc12	–	–	–	–	–
Nc1ccc2nc(-c3ccccc3)[nH]c2c1	·	·	–	·	·
COc1cccc(NC(=O)CCSc2nnc3scc(-c4ccccc4)n23)c1	·	–	·	·	4.38
C=CCN1C=C2C(=O)C(C)(OC(=O)CC)C(=O)C=C2C=C1CCCC (configuration not stated)	·	·	-2.8	·	·
Nc1cccc(-n2nncc2-c2ccc(Cl)cc2)c1	·	–	–	·	–
O=C(O)c1cn(-c2ccccc2)nc1-c1cccnc1	–	–	–	–	–
CN(C)c1ccc(C2=NOC(CN3C(=O)c4ccccc4S3(=O)=O)C2)cc1 (configuration not stated)	–	–	–	–	-5.7
CC(=O)C1=C(C)NC(SCC(N)=O)=C(C#N)C1c1sccc1C (configuration not stated)	·	·	6.9	·	·
Cc1cc(C)n(-c2nc3ccccc3c(=O)n2OCC(=O)Nc2c(C)cccc2C)n1	–	–	–	–	–
COc1cc(/C=N/NC(=O)CCc2c(C)n[nH]c2C)ccc1O	·	·	-9.44	·	·
Cc1c(C(=O)N2CC(C)OC(C)C2)sc2nc(-c3ccc(F)cc3)cn12 (configuration not stated)	–	–	·	–	-3
N#Cc1c(-c2ccco2)nc(SCC(=O)Nc2cccc(Cl)c2)[nH]c1=O	–	–	–	25.1	–
CCOc1cc(C(=O)N2CCOCC2)ccc1OCc1ccccc1	–	–	–	–	–
CCOC(=O)C(CC)(CC)/C(C)=N/NC(=O)CC#N	·	·	–	·	·
Cn1c(N2CCN(c3ccccn3)CC2)nc2c1c(=O)n(Cc1ccc(Cl)cc1)c(=O)n2C	–	–	–	–	·
COc1ccc(-c2noc3c2-c2nc(-c4ccc(C)cc4)sc2CC3)cc1	·	·	–	·	·
COc1ccc(C2N(c3ccccn3)C(=O)C3CCCN32)c(OC)c1 (configuration not stated)	–	–	–	–	–
SMILES	ROCK2 blocker	PKA kinase inh	DAT uptake mod	JNK3 inh	D1 allo mod
COc1cc(NC(=O)c2cc3nc(-c4ccccc4)cc(-c4ccccc4)n3n2)cc(OC)c1OC	·	·	–	·	·
CC(C)(C)OC(=O)CNC(=O)c1[nH]cnc1C(=O)N[C@@H](CCCCNC(=O)OC(C)(C)C)C(=O)OC(C)(C)C	·	·	2.81	·	·
Cc1ccc2cc(C#N)c(NCc3ccco3)nc2c1	–	–	–	–	6.68
CCOC(=O)c1c(C)c(C(=O)N2CCc3ccccc3C2)c(C)n1CC	–	–	2.46	–	–
Cc1c(C)n(C)c2ccc(C(=O)NCc3cccs3)cc12	32.4	–	–	–	–
C[N+]1(C)CCC(OC(=O)C(O)(c2ccccc2)C2CCCC2)C1 (configuration not stated)	·	·	–	·	·
COc1ccccc1OCc1ccc(C(=O)NCC2CCCO2)o1 (configuration not stated)	·	·	–	·	·
COc1ccccc1C(=O)Nc1ncc2c(n1)CC(c1ccco1)CC2=O (configuration not stated)	–	–	-3.8	–	–
N#CC1=C(N)Oc2cc(O)ccc2C1c1ccncc1 (configuration not stated)	20.9	–	–	–	·
COCCOC(=O)C1=C(C)NC2=C(C(=O)CC(C)(C)C2)C1c1ccc(N(C)C)cc1 (configuration not stated)	–	–	–	–	-5.8
Cc1ccccc1OCc1nnc(SCC(=O)N2CCc3ccccc32)n1C	·	·	-8.6	·	·
O=C(COc1ncnc2ccc(Br)cc12)NCc1ccc2c(c1)OCO2	·	·	-8.86	·	·
